Measured values taken from PubChem BioAssay AID1159580 (chemical genetic matrix, 2015).
The whole screen tested about 5,500 compounds, of which about 2,000 (36%) were called active. Inconclusive results (about 18%) are left out. No stated cut-off is given here; in the data, active means normalized growth mostly below about 0.91 (no sharp cut-off); inconclusive means no clear call, values can overlap the other calls; inactive means mostly above about 0.92. The list shows a part of the results.

Experiment: chemical genetic growth profiling, strain panel (AID 1159580);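 further: tested at 20 µM; growth read once vehicle control cultures reached saturation at 30 °C; 1 = growth at the plate median or of vehicle wells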
Settings: S. cerevisiae deletion strains, growth OD
[1] = locus YAL021C, strain ccr4, stronger effect = lower value
[2] = locus YAL026C, strain drs2, stronger effect = lower value
[3] = locus YAL030W, strain snc1, stronger effect = lower value
[4] = locus YBL061C, strain skt5, stronger effect = lower value
[5] = locus YBR009C, strain hhf1, stronger effect = lower value
[6] = locus YBR023C, strain chs3, stronger effect = lower value
[7] = locus YBR231C, strain swc5, stronger effect = lower value
[8] = locus YBR279W, strain paf1, stronger effect = lower value
[9] = locus YCL011C, strain gbp2, stronger effect = lower value
[10] = locus YCL016C, strain dcc1, stronger effect = lower value
[11] = locus YCL069W, strain vba3, stronger effect = lower value
[12] = locus YCR088W, strain abp1, stronger effect = lower value
[13] = locus YDL005C, strain med2, stronger effect = lower value
[14] = locus YDL040C, strain nat1, stronger effect = lower value
[15] = locus YDR001C, strain nth1, stronger effect = lower value
[16] = locus YDR069C, strain doa4, stronger effect = lower value
[17] = locus YDR137W, strain rgp1, stronger effect = lower value
[18] = locus YDR159W, strain sac3, stronger effect = lower value
[19] = locus YDR297W, strain sur2, stronger effect = lower value
[20] = locus YDR334W, strain swr1, stronger effect = lower value
[21] = locus YDR335W, strain msn5, stronger effect = lower value
[22] = locus YDR392W, strain spt3, stronger effect = lower value
[23] = locus YEL003W, strain gim4, stronger effect = lower value
[24] = locus YEL037C, strain rad23, stronger effect = lower value
[25] = locus YEL061C, strain CIN8 (second series), stronger effect = lower value
[26] = locus YER015W, strain faa2, stronger effect = lower value
[27] = locus YER016W, strain bim1, stronger effect = lower value
[28] = locus YER111C, strain swi4, stronger effect = lower value
[29] = locus YER155C, strain BEM2 (second series), stronger effect = lower value
[30] = locus YFR010W, strain ubp6, stronger effect = lower value
[31] = locus YGL167C, strain pmr1, stronger effect = lower value
[32] = locus YGL173C, strain kem1, stronger effect = lower value
[33] = locus YGL227W, strain vid30, stronger effect = lower value
[34] = locus YGL240W, strain doc1, stronger effect = lower value
[35] = locus YGL253W, strain hxk2, stronger effect = lower value
[36] = locus YHR013C, strain ard1, stronger effect = lower value
[37] = locus YHR027C, strain rpn1, stronger effect = lower value
[38] = locus YHR030C, strain SLT2, stronger effect = lower value
[39] = locus YHR079C, strain IRE1, stronger effect = lower value
[40] = locus YHR142W, strain chs7, stronger effect = lower value
[41] = locus YJL092W, strain hpr5, stronger effect = lower value
[42] = locus YJL095W, strain BCK1 (second series), stronger effect = lower value
[43] = locus YJL095W, strain BCK1, stronger effect = lower value
[44] = locus YJL115W, strain asf1, stronger effect = lower value
[45] = locus YJL129C, strain trk1, stronger effect = lower value
[46] = locus YJL154C, strain vps35, stronger effect = lower value
[47] = locus YJL164C, strain tpk1, stronger effect = lower value
[48] = locus YJL166W, strain qcr8, stronger effect = lower value
[49] = locus YJR066W, strain TOR1, stronger effect = lower value
[50] = locus YKL160W, strain elf1, stronger effect = lower value
[51] = locus YKR026C, strain gcn3, stronger effect = lower value
[52] = locus YKR091W, strain srl3, stronger effect = lower value
[53] = locus YLL001W, strain dnm1, stronger effect = lower value
[54] = locus YLL026W, stronger effect = lower value
[55] = locus YLL041C, strain sdh2, stronger effect = lower value
[56] = locus YLR027C, strain aat2, stronger effect = lower value
[57] = locus YLR113W, strain HOG1, stronger effect = lower value
[58] = locus YLR221C, strain rsa3, stronger effect = lower value
[59] = locus YLR258W, strain gsy2, stronger effect = lower value
[60] = locus YLR262C, strain YPT6 (second series), stronger effect = lower value
[61] = locus YLR320W, strain mms22, stronger effect = lower value
[62] = locus YLR342W, strain FKS1, stronger effect = lower value
[63] = locus YLR357W, strain rsc2, stronger effect = lower value
[64] = locus YLR370C, strain arc18, stronger effect = lower value
[65] = locus YLR384C, strain iki3, stronger effect = lower value
[66] = locus YML120C, strain ndi1, stronger effect = lower value
[67] = locus YMR058W, strain fet3, stronger effect = lower value
[68] = locus YMR125W, strain sto1, stronger effect = lower value
[69] = locus YMR129W, stronger effect = lower value
[70] = locus YMR205C, strain PFK2, stronger effect = lower value
[71] = locus YMR231W, strain pep5, stronger effect = lower value
[72] = locus YNL071W, strain lat1, stronger effect = lower value
[73] = locus YNL183C, strain NPR1, stronger effect = lower value
[74] = locus YNL209W, strain ssb2, stronger effect = lower value
[75] = locus YNL248C, strain rpa49, stronger effect = lower value
[76] = locus YNL322C, strain KRE1 (second series), stronger effect = lower value
[77] = locus YNR049C, strain mso1, stronger effect = lower value
[78] = locus YOR001W, strain rrp6, stronger effect = lower value
[79] = locus YOR070C, strain gyp1, stronger effect = lower value
[80] = locus YOR080W, strain dia2, stronger effect = lower value
[81] = locus YOR083W, strain WHI5, stronger effect = lower value
[82] = locus YOR106W, strain vam3, stronger effect = lower value
[83] = locus YOR231W, strain MKK1, stronger effect = lower value
[84] = locus YOR265W, strain rbl2, stronger effect = lower value
[85] = locus YOR270C, strain vph1, stronger effect = lower value
[86] = locus YOR290C, strain snf2, stronger effect = lower value
[87] = locus YPL051W, strain arl3, stronger effect = lower value
[88] = locus YPL078C, strain atp4, stronger effect = lower value
[89] = locus YPL106C, strain sse1, stronger effect = lower value
[90] = locus YPL240C, strain hsp82, stronger effect = lower value
[91] = locus YPL256C, strain CLN2, stronger effect = lower value

Measured: normalized growth

COc1cccc2c1C(=O)c1c(O)c3c(c(O)c1C2=O)C[C@@](O)(C(C)=O)C[C@@H]3O[C@H]1C[C@H](N)[C@H](O)[C@H](C)O1
active: [1] 0.872 | [5] 0.894 | [18] 0.836 | [26] 0.914 | [29] 0.802 | [34] 0.621 | [35] 0.907 | [44] 0.885 | [45] 0.53 | [48] 0.827 | [61] 0.727 | [70] 0.873 | [72] 0.848 | [75] 0.706 | [88] 0.891
inactive: [2] 0.959 | [3] 0.946 | [4] 0.953 | [6] 0.953 | [7] 0.913 | [8] 0.968 | [9] 0.969 | [10] 1 | [11] 0.966 | [12] 0.981 | [13] 0.962 | [14] 0.941 | [15] 0.958 | [16] 0.922 | [17] 0.956 | locus YDR195W, strain ref2 0.983 | [19] 0.967 | [20] 0.903 | [21] 0.987 | [22] 0.976 | [23] 0.989 | [24] 0.974 | [25] 0.951 | [27] 0.993 | [28] 0.991 | [30] 0.91 | [31] 0.986 | [32] 0.97 | [33] 0.941 | [36] 0.933 | [37] 0.94 | [38] 0.994 | [39] 0.989 | [40] 0.956 | [41] 0.975 | [42] 0.977 | [43] 1.01 | [46] 0.957 | [47] 0.97 | [49] 0.954 | [50] 0.963 | [51] 0.971 | [52] 0.971 | [53] 0.981 | [54] 0.986 | [55] 0.971 | [56] 0.976 | [57] 1.01 | [58] 0.977 | [59] 0.991 | [60] 0.919 | [62] 0.967 | [63] 0.917 | [64] 0.97 | [65] 0.966 | [66] 0.959 | [67] 0.922 | [68] 0.966 | [69] 0.978 | [71] 0.968 | [73] 0.971 | [74] 0.945 | [76] 0.975 | [77] 0.965 | [78] 0.96 | [79] 0.977 | [80] 0.951 | [81] 0.972 | [82] 0.911 | [83] 1.01 | [84] 0.949 | [85] 0.919 | [86] 0.995 | [87] 0.958 | [89] 1.1 | [90] 0.98 | [91] 0.987

COc1cccc2c1C(=O)c1c(O)c3c(c(O)c1C2=O)C[C@@](O)(C(=O)CO)C[C@@H]3O[C@H]1C[C@H](N)[C@@H](O)[C@H](C)O1
active: [1] 0.648 | [2] 0.894 | [3] 0.891 | [4] 0.888 | [5] 0.552 | [6] 0.894 | [7] 0.692 | [9] 0.845 | [10] 0.753 | locus YCL061C, strain MRC1, stronger effect = lower value 0.897 | [16] 0.848 | [17] 0.846 | [18] 0.501 | [19] 0.906 | [20] 0.78 | [26] 0.801 | [27] 0.862 | [29] 0.595 | [30] 0.867 | [33] 0.889 | [34] 0.488 | [35] 0.576 | [36] 0.635 | [37] 0.854 | [40] 0.84 | [41] 0.855 | [42] 0.913 | [44] 0.682 | [45] 0.337 | [47] 0.737 | [48] 0.59 | [50] 0.75 | [53] 0.875 | [54] 0.851 | [55] 0.918 | [56] 0.821 | [58] 0.759 | [59] 0.834 | [60] 0.826 | [61] 0.312 | [62] 0.873 | [63] 0.785 | [66] 0.794 | [67] 0.806 | [68] 0.825 | [70] 0.634 | [72] 0.689 | [74] 0.899 | [75] 0.177 | [78] 0.875 | [79] 0.863 | [80] 0.89 | [81] 0.804 | [82] 0.682 | [84] 0.879 | [85] 0.766 | [86] 0.78 | [87] 0.8 | [88] 0.785 | [89] 1.2 [resistant] | [90] 0.926
inactive: locus YBR171W, strain sec66, stronger effect = lower value 0.985 | [8] 0.958 | [11] 0.965 | [12] 0.953 | [13] 0.951 | [14] 0.947 | [15] 0.937 | locus YDR195W, strain ref2 1.09 | [21] 0.928 | [22] 0.906 | [23] 0.955 | [24] 0.991 | [25] 0.982 | [28] 0.988 | [31] 0.969 | [32] 0.997 | [38] 1.01 | [39] 0.994 | [43] 0.958 | [46] 0.952 | locus YJL187C, strain SWE1, stronger effect = lower value 0.93 | [49] 0.948 | [51] 0.926 | [52] 0.943 | [57] 0.91 | [64] 0.96 | [65] 0.977 | [69] 0.963 | [71] 0.967 | [73] 0.935 | [76] 0.943 | [77] 0.937 | [83] 0.997 | [91] 0.981

CC(=O)[C@]1(O)Cc2c(O)c3c(c(O)c2[C@@H](O[C@H]2C[C@H](N)[C@H](O)[C@H](C)O2)C1)C(=O)c1ccccc1C3=O
active: locus YAL040C, strain CLN3, stronger effect = lower value 0.208 | locus YCL061C, strain MRC1 (second series), stronger effect = lower value 0.0781 | locus YDR150W, strain NUM1, stronger effect = lower value 0.0885 | locus YDR363W, strain ESC2, stronger effect = lower value 0.478 | locus YER002W, strain NOP16, stronger effect = lower value 0.193 | locus YGR229C, strain SMI1, stronger effect = lower value 0.0661 | locus YJR075W, strain HOC1, stronger effect = lower value 0.0942 | locus YMR263W, strain SAP30, stronger effect = lower value 0.785 | locus YNL128W, strain TEP1, stronger effect = lower value 0.18 | locus YNL153C, strain GIM3, stronger effect = lower value 0.59 | locus YNL175C, strain NOP13, stronger effect = lower value 0.178 | locus YNL197C, strain WHI3, stronger effect = lower value 0.183 | locus YNL224C, strain SQS1, stronger effect = lower value 0.165 | locus YOR083W, strain WHI5 (second series), stronger effect = lower value 0.178 | locus YPL055C, strain LGE1, stronger effect = lower value 0.0958 | locus YPL241C, strain CIN2, stronger effect = lower value 0.0639
